Source: ChEMBL document CHEMBL4513216, “Probing the Open Global Health Chemical Diversity Library for Multistage-Active Starting Points for Next-Generation Antimalarials” (ACS Infect Dis, 2020)
The campaign covered roughly 69,000 compounds. About 8,600 (12%) showed an effect of 50% or more. Shown is part of a subset that was picked to be rich in strong results.

Each molecule was assayed on Plasmodium berghei (assay: Screen against P. berghei liver stage (PbLuc), transformed with Luciferase, at 10uM). Conditions: tested at 10 uM.
Format: functional, HepG2
`O=C(NCc1ccccc1Cn1cncn1)N1CCCC1` was tested, and the INHIBITION was -33.3%.
`CC(C)(NC(=O)CCc1ccco1)c1ccc2c(c1)OCCO2` showed an INHIBITION of 10.6%.
`COc1ccc(Cl)cc1CCNC(=O)NCc1cnn(C)c1C` was tested, and the INHIBITION was -9.35%.
With `NCC1CCC(C(NC(=O)C2CC2)c2ccccn2)CC1` (stereo not given) the INHIBITION was 29.3%.
`CC(=O)Nc1ncc(-c2ccc(C)cc2)[nH]1` gave an INHIBITION of 45.5%.
With `Oc1cccc2ccc(CN3CCC4(CCNCC4)C3)nc12` the INHIBITION was 15.9%.
Work on `CC(NC(=O)CNc1cc2c(cc1Cl)OCCO2)c1ccco1` (stereo not given) yielded an INHIBITION of -10.3%.
With `CCc1cc(CNC(=O)C2CCCN(C(=O)NCC(C)C)C2)[nH]n1` (stereo not given) the INHIBITION was 22.5%.
`CNC(=O)[C@@H](c1ccccc1)N1CCC[C@H]1C(=O)NC1CCCCC1` was tested, and the INHIBITION was 30.9%.
In the case of `CCn1nc(C)c(CNC(=O)c2nnc3ccccc3n2)c1C`, the INHIBITION is reported as 58.2%.
`COC(=O)c1cccc(C(=O)NCc2ccco2)n1` was tested, and the INHIBITION was 41.6%.
For `CSCCC(Nc1nc(C)cc(C)n1)C(=O)NC1CCCC1` (stereo not given), the INHIBITION was 36.8%.
In the case of `OC(CN(Cc1ccccc1)Cc1ccon1)c1cccs1` (stereo not given), the INHIBITION is reported as 70.1%.
`CCN(CC1CCOC1)C(=O)c1ccc(N(C)C)cc1F` (stereo not given) showed an INHIBITION of 13.8%.
With `Cc1ccc(S(=O)(=O)N2CCC(S(=O)(=O)c3nncn3C)CC2)cc1C` the INHIBITION was -0.554%.
With `CC1(C2CCN(CC(N)=O)CC2)CN(Cc2ccccc2)C(=O)CO1` (stereo not given) the INHIBITION was 0.301%.
`Cc1noc(C2CCCN(C(=O)c3scnc3Cl)C2)n1` (stereo not given) gave an INHIBITION of 74.2%.
`Cc1nccn1-c1ccc(N2CCC(NC(C)C(C)C)CC2)cc1` (stereo not given) showed an INHIBITION of 25.8%.
Work on `CN(Cc1nccs1)C1CCN(c2cccc(-c3cscn3)c2)CC1` yielded an INHIBITION of 63.6%.
`CN1CCCCC1CC(=O)Nc1ccc2ncn(C)c2c1` (stereo not given) was tested, and the INHIBITION was 9.41%.
`COc1c(CNC2(c3noc(C)n3)CCC2)c(C(C)C)nn1C` was tested, and the INHIBITION was -113%.
`O=C(c1csc(-c2nnc[nH]2)n1)N1CCCCC1Cn1cccn1` (stereo not given) showed an INHIBITION of 18.2%.
`Nc1nc2c(c(N3CCCC(OCc4ccccn4)C3)n1)CCNCC2` (stereo not given) showed an INHIBITION of 59.4%.
With `Cc1nccn1CC(=O)N1CC(Cc2nccc3ccn(C)c23)C1` the INHIBITION was 34%.
Work on `CCC(=O)Nc1ccc(N2CCC(OC)CC2)c(C(F)(F)F)c1` yielded an INHIBITION of 45.1%.
`CCCN1CCC(CC(=O)N(C)CC(=O)c2ccc(O)cc2)CC1` was tested, and the INHIBITION was 56.1%.
In the case of `CN(C(=O)Nc1ccncc1)C1CCN(c2ccc(Cl)cc2)CC1`, the INHIBITION is reported as 83.1%.
`Cc1cc(C(=O)N2CCCC(c3nccn3C)C2)cc(S(N)(=O)=O)c1C` (stereo not given) was tested, and the INHIBITION was -2.98%.
`O=C(c1ccoc1)N1CC[C@@H]2[C@@H](CC1)OCCN2c1cccnc1` was tested, and the INHIBITION was 45.8%.
`Cc1ccc(N2CCCN(CC3CC3)C(C(C)C)C2)nn1` (stereo not given) gave an INHIBITION of 23%.
`CNC(=O)c1ccc(OC)c(NCc2ncc(-c3cccs3)o2)c1` was tested, and the INHIBITION was 61.1%.
With `Cc1ccccc1CC(=O)N1CC[C@@](O)(CNS(C)(=O)=O)[C@H](O)C1` the INHIBITION was 0.301%.
`COc1ccccc1CNc1c(N2CCN(C(C)=O)CC2)c(=O)c1=O` was tested, and the INHIBITION was -19.2%.
With `Cn1cc(C(=O)N2CC[C@@H]3[C@@H]2CCN3c2ncc(F)cn2)cn1` the INHIBITION was 2.4%.
Molecule `CCc1nnc2n1CCN(CC(=O)N1CCc3ccccc3C1)C2` has an INHIBITION of 59.7%.
Molecule `COc1cc(OC)cc(C2(O)CCN(Cc3nc(C)c(C)o3)CC2)c1` has an INHIBITION of 22.2%.
Molecule `O=C(NCc1nnc2n1CCCC2)c1ccc(C2CCCO2)s1` (stereo not given) has an INHIBITION of 59.1%.
For `CCOC(=O)c1c(NC(=O)CN2CCN(C(C)=O)CC2)sc(C)c1C`, the INHIBITION was -13.5%.
`O=C(c1ccco1)N1CCC2(CC1)C(=O)Nc1ccccc12` gave an INHIBITION of 64.4%.
With `CNc1cc(C)nc(C2CN(Cc3ccc(Cl)cn3)CCO2)c1` (stereo not given) the INHIBITION was -35.8%.
For `O=S(=O)(NCCc1ccccc1C(F)(F)F)N1CCOCC1`, the INHIBITION was 24.3%.
For `Cc1ccc2c(c1)SCC(=O)N2Cc1noc(C2CC2)n1`, the INHIBITION was -0.578%.
For `COc1cc(/C=C/c2ncc(C(=O)O)s2)cc(Cl)c1OC`, the INHIBITION was 41.5%.
Molecule `O=C1OCC(CO)N1Cc1cccc(Cl)c1F` (stereo not given) has an INHIBITION of 28.7%.
Work on `c1ccc(-c2noc(CCNC3CCOC4(CCOCC4)C3)n2)nc1` (stereo not given) yielded an INHIBITION of -37.8%.
`c1ccc(COC[C@H]2CCC[C@@]23CNCCO3)nc1` showed an INHIBITION of 62.9%.
`O=C1CN(Cc2occc2C(=O)NCCc2ccc(F)cc2)CCN1` gave an INHIBITION of 8.41%.
With `O=C(NS(=O)(=O)Cc1ccc(F)cc1)C1CCc2ccccc21` (stereo not given) the INHIBITION was 11.7%.
In the case of `Cc1noc(C(C)C)c1C(=O)NS(=O)(=O)c1ccc(Cl)cc1`, the INHIBITION is reported as -28.4%.
Work on `Cc1ccnc(C(=O)N2C[C@@H]3CN(S(C)(=O)=O)CCO[C@@H]3C2)c1` yielded an INHIBITION of 48.2%.
Work on `COCCC1CCN([C@@H]2c3ccccc3C3(CCNCC3)[C@H]2O)CC1` yielded an INHIBITION of 11.6%.
`Cc1ccoc1C(=O)N1CC[C@H]2[C@H](C[C@@H](CN3CCCC3)N2C)C1` was tested, and the INHIBITION was 47.4%.
`CN(C)CCCN(Cc1cnn(C)c1)Cc1ccco1` showed an INHIBITION of -9.35%.
`Cc1cc(CNc2cc(Cl)ccc2OCCS(C)(=O)=O)no1` gave an INHIBITION of 48.1%.
Molecule `O=C(NCc1ccccn1)NC1CCCN(c2ncccn2)C1` (stereo not given) has an INHIBITION of 23%.
Molecule `Cc1ccc(NC(=O)CNC(C)CN2CCCCC2)c(F)c1` (stereo not given) has an INHIBITION of 63.8%.
`CN(Cc1cn2c(n1)CN(C(=O)C1CCOCC1)CC2)Cc1ccco1` showed an INHIBITION of -8.94%.
For `CCn1nc(C)c(CCNC(=O)C2CCCN(C(N)=O)C2)c1C` (stereo not given), the INHIBITION was -8.11%.
`CC(=O)N1CCN(Cc2ccc(F)cc2)CC2(CC(=O)N(C)C2)C1` (stereo not given) was tested, and the INHIBITION was -6.05%.
Work on `Nc1cnn(CC(=O)N2CCCCC2)c1` yielded an INHIBITION of 34%.
In the case of `NC(=O)c1cn(CC2CC2)c(C2CC2)n1`, the INHIBITION is reported as -2.03%.
`CS(=O)(=O)Cc1ccc(C(=O)NC2CCc3nccn3C2)o1` (stereo not given) showed an INHIBITION of -16.38%.
Work on `CC(CNC(=O)NCCCc1cc(N)n(-c2ccccc2)n1)N(C)C` (stereo not given) yielded an INHIBITION of 30.3%.
`O=C(N1CCOCC1)N1CCc2ncnc(Oc3cccnc3)c2CC1` gave an INHIBITION of 0.734%.
In the case of `COCCNc1nc2c(c(N3CCn4nc(C)cc4C3)n1)CCNCC2`, the INHIBITION is reported as 27.6%.
With `Cc1nn(C)c2sc(C(=O)N3CCCC(n4ccnc4C)C3)cc12` (stereo not given) the INHIBITION was 28.4%.
Molecule `O=c1c2cnc(N3CCCCC3)nc2ccn1-c1ccccc1` has an INHIBITION of 19.7%.
Molecule `CCOC(=O)C1(CCOC)CCCN(Cc2nccn2CC)C1` (stereo not given) has an INHIBITION of 62.2%.
For `CCN1CC[C@@]2(C(=O)N3CCOCC3)CCN(C(=O)C(C)C)CC[C@@H]12`, the INHIBITION was 14.9%.
For `Cc1nonc1CNC(=O)C(C)Oc1cccc(F)c1` (stereo not given), the INHIBITION was -35.5%.
